The text below walks through data of PubChem BioAssay (NCI).

SMILES strings stand for the structures. This is part of a sample that, as a whole, favours compounds with a hit. Of some 83,000 tested, about 20% had one in any assay.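 A percent growth of 40 corresponds to 60% growth inhibition; 0 means no net growth; -100 means all cells died. Active threshold: below 10.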 Calls of active or inactive are those of the source.

The first assay concerns EKVX NSCLC. The experiment in a line: NCI-60 one-dose screen, 48 h (100 = growth as untreated, 0 = no growth, -100 = all killed). Conditions: 10 µM.
`O=S(=O)(O)c1ccc2c(c1)Sc1cc(S(=O)(=O)O)ccc1O2`: the growth was 90.1% (inactive). For the molecule `Cc1ccc(S(=O)(=O)Nc2cccc(Cn3c(=O)[nH]c4ccc(Oc5ncccn5)cc4c3=O)c2)cc1`, the growth is 86.6% (inactive). On the same count and under the same terms, for `COc1cc(CCNc2cnc3cc(N)cc(N)c3n2)cc(OC)c1` the value was 123% (inactive); for `Cc1ccc(C(=O)Nc2ccc(CN3CCN(C)CC3)c(C(F)(F)F)c2)cc1C#Cc1cnc(N)c2ccc(F)cc12`, -92.2% (active). The same measure, in the same setting: in the case of `Cc1ccc(C(=O)Nc2ccc(CN3CCN(C)CC3)c(C(F)(F)F)c2)cc1C#Cc1cncc2ncccc12` it was -71.8% (active); in that of `O=C(Nc1ccc(-n2cc(-c3ccncc3)c(-c3ccc(Cl)c(O)c3)n2)cc1)c1cc(C(F)(F)F)cc(C(F)(F)F)c1`, 97.4% (inactive); in that of `COc1ccc(C(=O)CN2C(=O)NC(c3ccccc3)(c3ccccc3)C2=O)cc1`, 98.9% (inactive). The same measure, in the same setting: in the case of `COc1ccc(-c2nc(SCC(C)C)nc(Nc3ccccc3)c2C#N)cc1` it was 85% (inactive).

With `N#Cc1ccc(NC2c3ccccc3CC2O)cc1` (centres undefined), the growth was 114% (inactive). Still for that read-out and setting: for `N#CCCCCCCCCCCC#N` the value was 97% (inactive); for `CCOC(=O)c1ccc2n1CCCc1cnc(NC(C)=O)nc1-2`, 98.5% (inactive); for `O=C(/C(Br)=C/c1ccccc1)c1ccccc1`, 109% (inactive).

For `COc1ccc2c(N)ncc(C#Cc3cc(C(=O)Nc4ccc(CN5CCN(C)CC5)c(C(F)(F)F)c4)cnc3C)c2c1`, the growth is -1.21% (active).

Another assay relates to SN12C renal. Described as above. Conditions: 10 µM unless noted.
Regarding `COc1ccccc1Cn1cc2c(c1)-c1oncc1CC2`, the growth was 39% (inactive). Still for that read-out and setting: for `NC(=O)c1c(Nc2ccccc2)nn2cc(-c3nc4ccccc4s3)c(N)nc12` the value was 95.5% (inactive); for `COc1cc(/C(=C2/O[C@@H]([C@H]3COC(C)(C)O3)[C@H]3OC(C)(C)O[C@@H]23)c2ccc3c(c2)OCO3)cc(OC)c1OC`, 59.9% (inactive); for `O=C(N/N=C/c1coc2ccccc2c1=O)c1cc2oc(-c3ccccc3)cc2[nH]1`, 120% (inactive). In the case of `CCCCCCCCCC[N+](C)(C)C`, the growth is 29.5% (inactive).

With `CCCCCCC(=O)C(C)C`, the growth is 104% (inactive). On the same count and under the same terms, in the case of `CCCC(=O)NNc1[nH]c(-c2ccc(OC)cc2)cc1C(=O)OCC` it was 110% (inactive); in that of `O=C1c2cc([N+](=O)[O-])ccc2-c2cc(Cl)c(NC(=O)C(F)(F)F)cc21`, 112% (inactive). Same read-out and setting: for `N=C(c1ccccc1)N(Cc1ccccc1)Cc1ccccc1` the value was 98.8% (inactive); for `O=C(Nc1cccc(Cn2c(=O)[nH]c3ccc(Oc4ncccn4)cc3c2=O)c1)c1ccc(Cl)cc1`, 63.5% (inactive). As to `CC[C@H](Nc1ncnc2nc[nH]c12)c1nc2cccc(NCc3ccc(C(=O)NO)o3)c2c(=O)n1-c1ccccc1`, the growth was 95.2% (inactive).

As for `CCCCCCCCCC[N+](C)(C)N`, the growth is 103% (inactive).

Take `COC1=CC(c2ccc[nH]2)=N/C1=C\c1[nH]c(C)c(C(=O)CCCCC(=O)NC(C)(C)C)c1C`: the growth was 55.3% (inactive). Still for that read-out and setting: for `COc1ccc(NC(=O)/C=C(C)/C=C/C=C(C)/C=C/C2=C(C)CCCC2(C)C)cc1` the value was 65.9% (inactive); for `CCCCCCCCc1ccc(OCCOCC[N+](C)(C)CC)cc1` (tested in a mixture with another compound), 21.5% (inactive). Take `COc1cc2c(cc1OC)C(Cc1cc(OC)c(OC)cc1[N+](=O)[O-])=NCC2`: the growth is 77.9% (inactive). Same read-out and setting: in the case of `O=C1CCNC1` it was 103% (inactive); in that of `O=S(=O)(O)c1ccc2c(c1)Sc1cc(S(=O)(=O)O)ccc1O2`, 95.8% (inactive). Same read-out and setting: for `Cc1ccc(S(=O)(=O)Nc2cccc(Cn3c(=O)[nH]c4ccc(Oc5ncccn5)cc4c3=O)c2)cc1` the value was 86.5% (inactive). The same measure, in the same setting: for `COc1ccc(/C=C2\CCCC3=C2N=C2SC=NN2C3c2ccc(OC)c(OC)c2)cc1OC` (centres undefined) the value was 40.7% (inactive); for `COc1cc(CCNc2cnc3cc(N)cc(N)c3n2)cc(OC)c1`, 107% (inactive); for `Cc1ccc(C(=O)Nc2ccc(CN3CCN(C)CC3)c(C(F)(F)F)c2)cc1C#Cc1cnc(N)c2ccc(F)cc12`, -90.8% (active). As to `Cc1ccc(C(=O)Nc2ccc(CN3CCN(C)CC3)c(C(F)(F)F)c2)cc1C#Cc1cncc2ncccc12`, the growth is -98.2% (active). Still for that read-out and setting: for `O=C(Nc1ccc(-n2cc(-c3ccncc3)c(-c3ccc(Cl)c(O)c3)n2)cc1)c1cc(C(F)(F)F)cc(C(F)(F)F)c1` the value was 74.7% (inactive); for `CCCCCCCCCC(C)NC(=O)CCl` (centres undefined), 75.1% (inactive). On to `COc1ccc(C(=O)CN2C(=O)NC(c3ccccc3)(c3ccccc3)C2=O)cc1`, for which the growth was 101% (inactive).
